test system: Parabacteroides distasonis; assay: growth AUC relative to DMSO control (median of replicates) (fraction); higher = more growth (less inhibition), active = hit call of the paper; conditions: 20 µM; 24 h;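 active = AUC reduced over 20% with Padj below 0.05 in at least 2 of 3 replicates; inactive = otherwise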
Method in brief: (§1)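 Gut bacterial monocultures were grown anaerobically at 37 °C in mGAM, starting at OD600 0.05, with 20 µM compound (1% DMSO) in round-bottom 96-well plates under pierced gas-permeable seals. OD600 was read hourly for 24 h. Area under the growth curve (minimum OD set to 0) was normalised to the plate median of DMSO controls, or to row and column medians on the industrial chemical plate. The value is the median of three biological replicates grown on separate days.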

SMILES | growth AUC
C/C(=N\NC(=O)Nc1cc(F)cc(F)c1)c1ncccc1C(=O)[O-].[Na+] | 0.875 (inactive)
OC(Cc1ccccc1Cl)(Cn1cncn1)C1(Cl)CC1 (stereo unspecified) | 1.01 (inactive)
COC(=O)C1(O)c2ccccc2-c2ccccc21 | 1.03 (inactive)
Cc1occc1C(=O)Nc1ccccc1 | 0.971 (inactive)
Clc1ccc(C(c2ccc(Cl)cc2)C(Cl)Cl)cc1 | 1.02 (inactive)
CC1(C)C(C=C(Cl)Cl)C1C(=O)OC(C#N)c1ccc(F)c(Oc2ccccc2)c1 (mixture of isomers) | 0.96 (inactive)
COc1cc(C)c(C(=O)c2c(OC)ccc(Br)c2C)c(OC)c1OC | 0.528 (active)
Cc1ccc(NC(=O)c2snnc2C)cc1Cl | 0.986 (inactive)
CN(C)C(=O)C(c1ccccc1)c1ccccc1 | 1 (inactive)
Cc1cnc(C2=NC(C)(C(C)C)C(=O)N2)c(C(=O)O)c1 (stereo unspecified) | 1.07 (inactive)
CCNc1nc(NCC)nc(SC)n1 | 1.01 (inactive)
O=c1oc2ccccc2c(O)c1C1CC(c2ccc(-c3ccccc3)cc2)Cc2ccccc21 (stereo unspecified) | 0.0292 (active)
Oc1ccc(-c2ccccc2)cc1 | 1.02 (inactive)
CNC(=O)N(C)c1nnc(C(C)(C)C)s1 | 0.973 (inactive)
COP(=O)(OC)Oc1ccc(SC)c(C)c1 | 1.02 (inactive)
CC(C)N1C(=O)c2ccccc2NS1(=O)=O | 0.787 (inactive)
COP(=O)(OC)C(O)C(Cl)(Cl)Cl (stereo unspecified) | 1.04 (inactive)
CCOP(=O)(NC(C)C)Oc1ccc(S(C)(=O)=O)c(C)c1 (stereo unspecified) | 1.06 (inactive)
CCOP(=S)(OCC)SCS(=O)(=O)C(C)(C)C | 1.02 (inactive)

SMILES | growth AUC
CCCN(CC1CC1)c1c([N+](=O)[O-])cc(C(F)(F)F)cc1[N+](=O)[O-] | 1.03 (inactive)
c1coc(-c2nc3ccccc3[nH]2)c1 | 0.977 (inactive)
CC(Oc1ccc(Cl)cc1Cl)C(=O)O (stereo unspecified) | 0.857 (inactive)
N#Cc1cc(I)c(O)c(I)c1 | 0.814 (inactive)
CCC(C)Nc1c([N+](=O)[O-])cc(C(C)(C)C)cc1[N+](=O)[O-] (stereo unspecified) | 0.919 (inactive)
c1cc2c3c(cccc3c1)CC2 | 1.01 (inactive)
CSC1=N[C@@](C)(c2ccccc2)C(=O)N1Nc1ccccc1 | 0.872 (inactive)
CC1(C)CN=C(NN=C(/C=C/c2ccc(C(F)(F)F)cc2)/C=C/c2ccc(C(F)(F)F)cc2)NC1 | 1.06 (inactive)
CCOc1cc(Oc2ccc(C(F)(F)F)cc2Cl)ccc1[N+](=O)[O-] | 1.01 (inactive)
Nc1cccc(Cl)c1Cl | 1.02 (inactive)
CCNS(=O)(=O)C(F)(F)C(F)(F)C(F)(F)C(F)(F)C(F)(F)C(F)(F)C(F)(F)C(F)(F)F | 1.01 (inactive)
Nc1ccc(Cc2ccc(N)c(Cl)c2)cc1Cl | 1.08 (inactive)
COc1nc(C)nc(NC(=O)NS(=O)(=O)c2ccccc2CCC(F)(F)F)n1 | 1.01 (inactive)
CCOP(=O)(OCC)OP(=O)(OCC)OCC | 0.946 (inactive)
CCNP(=S)(OC)O/C(C)=C/C(=O)OC(C)C (stereo unspecified) | 0.991 (inactive)
CCN(CC)N=O | 1 (inactive)
COC(=O)C(C)N(C(=O)Cc1ccccc1)c1c(C)cccc1C (stereo unspecified) | 0.985 (inactive)
C#CCN1C(=O)COc2cc(F)c(N3C(=O)C4=C(CCCC4)C3=O)cc21 | 0.855 (inactive)
N#Cc1c(Cl)c(Cl)c(Cl)c(C#N)c1Cl | 0.682 (active)

test system: Parabacteroides merdae; assay: as above; conditions: 20 µM; 24 h
Method in brief: as §1

SMILES | growth AUC
C/C(=N\NC(=O)Nc1cc(F)cc(F)c1)c1ncccc1C(=O)[O-].[Na+] | 1.01 (inactive)
OC(Cc1ccccc1Cl)(Cn1cncn1)C1(Cl)CC1 (stereo unspecified) | 0.977 (inactive)
COC(=O)C1(O)c2ccccc2-c2ccccc21 | 0.993 (inactive)
Cc1occc1C(=O)Nc1ccccc1 | 0.998 (inactive)
Clc1ccc(C(c2ccc(Cl)cc2)C(Cl)Cl)cc1 | 0.918 (inactive)
CC1(C)C(C=C(Cl)Cl)C1C(=O)OC(C#N)c1ccc(F)c(Oc2ccccc2)c1 (mixture of isomers) | 0.937 (inactive)
COc1cc(C)c(C(=O)c2c(OC)ccc(Br)c2C)c(OC)c1OC | 1.01 (inactive)
Cc1ccc(NC(=O)c2snnc2C)cc1Cl | 0.973 (inactive)
CN(C)C(=O)C(c1ccccc1)c1ccccc1 | 1 (inactive)
Cc1cnc(C2=NC(C)(C(C)C)C(=O)N2)c(C(=O)O)c1 (stereo unspecified) | 1.02 (inactive)
CCNc1nc(NCC)nc(SC)n1 | 1.04 (inactive)
O=c1oc2ccccc2c(O)c1C1CC(c2ccc(-c3ccccc3)cc2)Cc2ccccc21 (stereo unspecified) | 0.0278 (active)
Oc1ccc(-c2ccccc2)cc1 | 0.989 (inactive)
CNC(=O)N(C)c1nnc(C(C)(C)C)s1 | 1 (inactive)
COP(=O)(OC)Oc1ccc(SC)c(C)c1 | 1.05 (inactive)
CC(C)N1C(=O)c2ccccc2NS1(=O)=O | 1.02 (inactive)
COP(=O)(OC)C(O)C(Cl)(Cl)Cl (stereo unspecified) | 1 (inactive)
CCOP(=O)(NC(C)C)Oc1ccc(S(C)(=O)=O)c(C)c1 (stereo unspecified) | 1.04 (inactive)
CCOP(=S)(OCC)SCS(=O)(=O)C(C)(C)C | 0.986 (inactive)

SMILES | growth AUC
CCCN(CC1CC1)c1c([N+](=O)[O-])cc(C(F)(F)F)cc1[N+](=O)[O-] | 1.03 (inactive)
c1coc(-c2nc3ccccc3[nH]2)c1 | 0.961 (inactive)
CC(Oc1ccc(Cl)cc1Cl)C(=O)O (stereo unspecified) | 0.973 (inactive)
N#Cc1cc(I)c(O)c(I)c1 | 0.802 (inactive)
CCC(C)Nc1c([N+](=O)[O-])cc(C(C)(C)C)cc1[N+](=O)[O-] (stereo unspecified) | 0.966 (inactive)
c1cc2c3c(cccc3c1)CC2 | 0.995 (inactive)
CSC1=N[C@@](C)(c2ccccc2)C(=O)N1Nc1ccccc1 | 0.953 (inactive)
CC1(C)CN=C(NN=C(/C=C/c2ccc(C(F)(F)F)cc2)/C=C/c2ccc(C(F)(F)F)cc2)NC1 | 0.989 (inactive)
CCOc1cc(Oc2ccc(C(F)(F)F)cc2Cl)ccc1[N+](=O)[O-] | 0.954 (inactive)
Nc1cccc(Cl)c1Cl | 0.998 (inactive)
CCNS(=O)(=O)C(F)(F)C(F)(F)C(F)(F)C(F)(F)C(F)(F)C(F)(F)C(F)(F)C(F)(F)F | 0.947 (inactive)
Nc1ccc(Cc2ccc(N)c(Cl)c2)cc1Cl | 1 (inactive)
COc1nc(C)nc(NC(=O)NS(=O)(=O)c2ccccc2CCC(F)(F)F)n1 | 1 (inactive)
CCOP(=O)(OCC)OP(=O)(OCC)OCC | 0.919 (inactive)
CCNP(=S)(OC)O/C(C)=C/C(=O)OC(C)C (stereo unspecified) | 0.963 (inactive)
CCN(CC)N=O | 1.01 (inactive)
COC(=O)C(C)N(C(=O)Cc1ccccc1)c1c(C)cccc1C (stereo unspecified) | 0.944 (inactive)
C#CCN1C(=O)COc2cc(F)c(N3C(=O)C4=C(CCCC4)C3=O)cc21 | 0.958 (inactive)
N#Cc1c(Cl)c(Cl)c(Cl)c(C#N)c1Cl | 0.823 (inactive)
